The panel holds about 79,000 compounds, 15% with a hit somewhere; the sample as a whole holds those more often. Unmarked numbers belong to inactive results. Calls of active or inactive are those of the source. Rule as the data show it: active = growth inhibition above about 70%; inactive = the rest.

The nature of the test: NCI Yeast Anticancer Drug Screen. Data for the cln2 rad14 strain (AID 165).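 Also: 0% = growth equal to vehicle treated cultures.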 The following applies: S. cerevisiae cln2 rad14 strain, at 50.0 µM, hits give high values. The method, boiled down: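 Readout is yeast growth inhibition versus vehicle-treated controls, using a strain with cln2 and rad14 alterations exposed to compound.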
In the case of `COc1ccc2[nH]c3c(c2c1)-c1ncncc1CC3`, the growth inhibition is 6.1%.

As for `CN(C)c1ccc(/C=C(/NC(=O)c2ccccc2)C(N)=O)cc1`, the growth inhibition was 8.1%.

With `OC(C1COCO1)C1OCOC1C1COCO1` (stereo not given), the growth inhibition was 3.55%.

Regarding `C/C(=N/O)c1ccc(C(F)(F)F)cc1`, the growth inhibition is -17.9%.

In the case of `O=C1c2ccccc2-c2nc3cc4ccccc4cc3nc21`, the growth inhibition was 5.85%.

With `CCOP(=O)(OCC)C(Cc1ccc(OC)c(OC)c1)N=C(c1ccccc1)c1ccccc1` (stereo not given), the growth inhibition was -13.3%.

Regarding `CCOC(=O)N1CCN(c2c(N)nc(C)[nH]c2=O)CC1`, the growth inhibition was -14.8%.

Take `Cn1c(-c2ccc(Br)cc2)cc2[nH]c(=S)nc(N)c2c1=O`: the growth inhibition was -12.3%.

Turning to `Cc1ccc(C)c(NS(=O)(=O)c2ccc(Cl)c([N+](=O)[O-])c2)c1`, the growth inhibition was 96.8% (active).

For `COC(=O)c1cccc(Cl)c1C(=O)c1ccc(C)cc1C`, the growth inhibition was -52.9%.

With `CNC(=O)n1c(N)nc(-c2ccccc2)c1-c1ccccc1`, the growth inhibition was 1.7%.

Regarding `Cc1ccc(C(C)C)c(O)c1NC(=S)N/N=C\c1cc(Cl)ccc1O`, the growth inhibition is 7.6%.

On to `COc1cc(Br)c(C=Nc2cccc3cc(OC)c(OC)cc23)cc1OC`, for which the growth inhibition was 20.4%.

As to `NNC(=O)CNC(=O)c1ccccc1`, the growth inhibition is 1.85%.

For `O=S(=O)(O)C(Cc1nc2ccccc2[nH]1)S(=O)(=O)OCCC1S(=O)(=O)OCCOS1(=O)=O` (stereo not given), the growth inhibition is -18.9%.

With `Cc1ncc([N+](=O)[O-])n1CCN(C)CCCCn1ccnc1[N+](=O)[O-]`, the growth inhibition was -3.75%.

As for `Cc1oc([N+](=O)[O-])cc1C(=O)O`, the growth inhibition is -69.7%.

As to `Cc1ccccc1C(=O)OCCBr`, the growth inhibition was -27.1%.

On to `Cc1cccc(C(=O)NCCN(C)C)c1[N+](=O)[O-]`, for which the growth inhibition is 14.9%.

Consider `NC(CO)C(=O)NCCS(=O)(=O)O` (stereo not given), for which the growth inhibition was 22.1%.

`CC(C)CCCC(C)C1CCC2C3C(=O)C=C4C=CCCC4(C)C3CCC12C` (stereo not given): the growth inhibition is 9.55%.

On to `CCOC1(COP(=O)(OCc2ccccc2)OCc2ccccc2)COC(COP(=O)(OCc2ccccc2)OCc2ccccc2)(OCC)CO1` (stereo not given), for which the growth inhibition is 2.2%.

`CCC[N+]1([O-])CCOCC1`: the growth inhibition is 26.4%.

Turning to `CC12CCC(=O)C=C1CCC1C2CCC2(C)C(C(=O)Cn3c(=O)[nH]cc(F)c3=O)CCC12` (stereo not given), the growth inhibition is 8.85%.

`C=CCOCn1ccc(NC(=O)c2ccccc2)nc1=O`: the growth inhibition is -3.15%.

For the compound `O=C(O)c1ccc(N2C(=O)c3ccccc3C2=O)cc1`, the growth inhibition is -10.1%.

For the compound `CCN(CC)CCC1(C(N)=O)Cc2ccccc2N(CC)c2ccccc21` (stereo not given), the growth inhibition is -2.6%.

On to `Cn1c(=O)c2c(nc3n(C)c(=O)c4ccccc4n23)n(C)c1=O`, for which the growth inhibition is 7.3%.

For the compound `C=CCOc1cc(=O)[nH]c2ccccc12`, the growth inhibition was -51.1%.

As to `CCCCCCOC(=O)/C=C1/OC(=O)c2ccccc21`, the growth inhibition is -60.5%.

As to `O=C1N(O)C2(C=CCCC2)/C(=N/O)C12CCCCC2` (stereo not given), the growth inhibition is 11.4%.

In the case of `O=C1C=CC(c2ccccc2)(c2ccccc2)O1`, the growth inhibition is -22.4%.

For the compound `Nc1cc(C(F)(F)F)cc(C(F)(F)F)c1`, the growth inhibition is 16.6%.

For `CC(O)(C(=O)c1ccccc1)c1ccccc1` (stereo not given), the growth inhibition is -8.15%.

As to `CCC(SC)C(=O)N(C)c1ccccc1` (stereo not given), the growth inhibition is -10.3%.

In the case of `Cc1c(C)c2ccc(OCC(O)COC(C)C)c(C)c2oc1=O` (stereo not given), the growth inhibition is -5.95%.

As to `COc1ccc(COC(=O)Nc2cccc(Cl)c2)cc1OC`, the growth inhibition was -24.2%.

In the case of `CC(=O)/C(=C/c1ccco1)CC(=O)O`, the growth inhibition was 4.05%.

As to `CCOC(=O)c1c(C)c2c(n1C)CCC(CCC(C)=O)C2=O` (stereo not given), the growth inhibition is 14.3%.

As to `Cc1cn(CCCn2cnc3c(N)ncnc32)c(=O)[nH]c1=O`, the growth inhibition is -6.6%.

(Values after PubChem BioAssay (NCI).)
